Results published in PubChem BioAssay (NCATS).
Values joined by “and” are separate entries in the source; they are usually repeats but may differ in a detail not shown here. Equal entries are not always repeated. Results filed as inconclusive are left out. Some compounds were tested as several samples or in several runs, with calls that do not always agree. Active and inactive are the calls of the source. Unless noted, the call rests on the fitted dose curve; in most records, active means well fitted curve in the direction sought with a large enough effect; inconclusive means small, poorly fitted or top-dose-only effect, or another doubt; inactive means no such curve, though single readings can be large; an effect the other way counts as inactive or inconclusive.

How the values were obtained:
[1] = target: Luciferin 4-monooxygenase (Photinus pyralis) (UniProt P08659); assay: Biochemical firefly luciferase enzyme assay for NPC (AID 624030);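 further: purified P. pyralis luciferase at 10 nM with luciferin and ATP substrate; series mostly up to about 59 µM; nearly all actives have a fitted effect of over 70% in size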
Luciferin 4-monooxygenase (Photinus pyralis), sequence (P08659 whole entry, looked up): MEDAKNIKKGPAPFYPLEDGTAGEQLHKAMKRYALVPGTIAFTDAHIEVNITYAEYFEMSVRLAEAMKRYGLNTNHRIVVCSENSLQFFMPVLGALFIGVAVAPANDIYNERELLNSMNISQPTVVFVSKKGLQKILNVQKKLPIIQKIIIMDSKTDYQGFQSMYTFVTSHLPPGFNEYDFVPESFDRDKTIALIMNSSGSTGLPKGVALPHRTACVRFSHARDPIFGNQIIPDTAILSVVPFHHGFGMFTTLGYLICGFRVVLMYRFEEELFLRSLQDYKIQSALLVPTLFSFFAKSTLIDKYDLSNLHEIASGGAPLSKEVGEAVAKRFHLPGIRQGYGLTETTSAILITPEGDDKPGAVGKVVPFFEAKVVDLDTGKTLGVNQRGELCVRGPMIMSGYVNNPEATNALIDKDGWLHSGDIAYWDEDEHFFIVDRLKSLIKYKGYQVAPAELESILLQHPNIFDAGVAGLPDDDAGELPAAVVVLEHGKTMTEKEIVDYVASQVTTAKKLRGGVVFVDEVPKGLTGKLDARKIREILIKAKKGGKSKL
Summary of the method: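 Purified P. pyralis luciferase at 10 nM in 50 mM Tris Acetate (final), luminescence read within 5 minutes of enzyme addition to compounds. Activity normalised to PTC124 versus DMSO; concentration-response curves classed by r2, magnitude and activity.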

[2] = S16 Schwann cell viability assay (CellTiter-Glo assay) (AID 624031); further: nearly all actives have a fitted effect of over 70% in size; further: potency means the concentration at half of the fitted maximal effect
Summary of the method: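 Native S16 rat Schwann cells in DMEM/10% FBS without phenol red were incubated overnight, then exposed to compounds for 24 h at 37 °C/5% CO2. Viability was read as ATP luminescence (CellTiter-Glo), normalized to no-cell wells and DMSO (0%).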

[3] = S16 Schwann cell PMP22 intronic element firefly luciferase assay (AID 624032); further: nearly all actives have a fitted effect of over 30% in size; further: potency means the concentration at half of the fitted maximal effect
Summary of the method: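 Rat S16 Schwann cells stably carrying firefly luciferase driven by a PMP22 intronic element, in 10% FBS, treated 24 h at 37 C. ONE-Glo luminescence normalized to PTC124 control and DMSO (0%); curves classed by r2, magnitude and activity.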

[4] = target: Glutaminase kidney isoform, mitochondrial (Homo sapiens) (UniProt O94925); assay: qHTS for Inhibitors of Glutaminase (GLS): LOPAC Validation (AID 624146); further: nearly all actives have a fitted effect of over 60% in size; further: potency means the concentration at half of the fitted maximal effect
Glutaminase kidney isoform, mitochondrial (Homo sapiens), sequence (O94925 whole entry, looked up, canonical isoform): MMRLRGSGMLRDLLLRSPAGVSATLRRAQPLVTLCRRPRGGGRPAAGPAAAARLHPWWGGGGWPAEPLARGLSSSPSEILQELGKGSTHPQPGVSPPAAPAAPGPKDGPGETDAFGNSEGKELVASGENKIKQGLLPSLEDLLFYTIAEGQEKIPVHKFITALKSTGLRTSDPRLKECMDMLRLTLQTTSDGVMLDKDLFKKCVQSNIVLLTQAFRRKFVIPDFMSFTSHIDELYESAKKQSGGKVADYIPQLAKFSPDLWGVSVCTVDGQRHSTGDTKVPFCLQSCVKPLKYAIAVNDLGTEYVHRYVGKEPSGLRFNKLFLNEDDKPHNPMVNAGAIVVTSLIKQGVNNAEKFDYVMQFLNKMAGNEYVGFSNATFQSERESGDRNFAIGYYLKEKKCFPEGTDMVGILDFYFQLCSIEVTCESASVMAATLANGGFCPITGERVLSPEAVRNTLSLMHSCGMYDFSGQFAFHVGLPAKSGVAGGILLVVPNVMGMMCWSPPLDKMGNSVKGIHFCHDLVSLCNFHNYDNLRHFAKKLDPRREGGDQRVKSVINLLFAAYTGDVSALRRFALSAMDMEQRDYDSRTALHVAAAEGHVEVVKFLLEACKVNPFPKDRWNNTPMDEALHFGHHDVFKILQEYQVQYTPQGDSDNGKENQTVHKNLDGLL
Summary of the method: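 Two-point fluorescence kinetic (t0, 30 min RT) for hKGA; glutamate detected via glutamate oxidase–HRP–Amplex Red. Substrate: 1 mM L-glutamine solution; buffer 45 mM KH2PO4, pH 8.2.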

[5] = qHTS of Trypanosoma Brucei Inhibitors: LOPAC Validation (AID 624147)
Summary of the method: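 TbPYK + substrate in 50 mM TEA pH 7.2, 100 mM KCl, 10 mM MgCl2, 0.05% BSA, 0.01% Tween-20; cpd pinned; ADP 130 uM final; 45 min RT; Kinase-Glo Plus 10 min; luminescence endpoint.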

[6] = target: Glucagon-like peptide 1 receptor (Homo sapiens) (UniProt P43220); assay: qHTS of GLP-1 Receptor Agonists: LOPAC Validation (AID 624148);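 further: higher luminescence signal means agonism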
Glucagon-like peptide 1 receptor (Homo sapiens), sequence (P43220 whole entry, looked up): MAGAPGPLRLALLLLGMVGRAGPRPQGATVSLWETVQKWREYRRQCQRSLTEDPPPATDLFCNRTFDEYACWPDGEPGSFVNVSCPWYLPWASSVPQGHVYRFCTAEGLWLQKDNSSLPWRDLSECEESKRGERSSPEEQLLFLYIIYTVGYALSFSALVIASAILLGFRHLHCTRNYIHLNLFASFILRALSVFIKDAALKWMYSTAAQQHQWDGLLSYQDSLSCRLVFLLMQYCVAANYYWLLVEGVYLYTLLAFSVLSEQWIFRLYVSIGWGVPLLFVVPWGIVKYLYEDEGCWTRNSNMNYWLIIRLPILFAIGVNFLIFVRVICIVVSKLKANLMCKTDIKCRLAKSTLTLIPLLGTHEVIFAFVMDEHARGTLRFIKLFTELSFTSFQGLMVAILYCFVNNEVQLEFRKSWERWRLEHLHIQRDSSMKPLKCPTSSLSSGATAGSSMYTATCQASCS
Summary of the method: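 HEK293 cells stably co-expressing GLP-1R and a cAMP-responsive luciferase reporter, plated 12 hours before compound, then incubated 4-6 hr at 37 deg C. Luminescence read 12 min after detection reagent.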

[7] = qHTS of Nrf2 Activators: LOPAC Validation (AID 624149)
Summary of the method: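 Luminescence read-out of ARE-luciferase activation: AREc32_Fluc cells treated with compounds for 24 hr at 37 deg C, then lysed with Steady-Glo for 30 min at room temperature before reading.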

[8] = HTS Assay for Allosteric Antagonists of the Human D2 Dopamine Receptor: Hit Validation in HTRF (AID 624455);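 further: stable D1 dopamine receptor cell line scored for blocking the D1 response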
Summary of the method: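 First, antagonism was screened by calcium flux in a force-coupled, inducible Hek293 Trex D2 line challenged with EC80 dopamine. Hits then went into an HTRF assay in cells stably expressing D1, testing inhibition of the D1 response.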

[9] = S16 Schwann cell PMP22 intronic element beta-lactamase assay (AID 624044; calls by dose curve; further: nearly all actives have a fitted effect of over 15% in size)
Summary of the method: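 Rat S16 Schwann cells with beta-Lac driven by a PMP22 intronic element, compound-treated 24 h at 37 °C. LiveBLAzer FRET B/G read: 460 nm normalized to potassium clavulanate vs DMSO; 535 nm FRET as viability; concentration-effect curves classified.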

[10] = target: Voltage-gated inwardly rectifying potassium channel KCNH2 (Homo sapiens) (UniProt Q12809); assay: qHTS Assay for Small Molecule Inhibitors of the Human hERG Channel Activity (AID 588834);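 further: lower thallium flux fluorescence means stronger hERG block; nearly all actives have a fitted effect of over 50% in size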; further: potency means the concentration at half of the fitted maximal effect
Voltage-gated inwardly rectifying potassium channel KCNH2 (Homo sapiens), sequence (Q12809 whole entry, looked up): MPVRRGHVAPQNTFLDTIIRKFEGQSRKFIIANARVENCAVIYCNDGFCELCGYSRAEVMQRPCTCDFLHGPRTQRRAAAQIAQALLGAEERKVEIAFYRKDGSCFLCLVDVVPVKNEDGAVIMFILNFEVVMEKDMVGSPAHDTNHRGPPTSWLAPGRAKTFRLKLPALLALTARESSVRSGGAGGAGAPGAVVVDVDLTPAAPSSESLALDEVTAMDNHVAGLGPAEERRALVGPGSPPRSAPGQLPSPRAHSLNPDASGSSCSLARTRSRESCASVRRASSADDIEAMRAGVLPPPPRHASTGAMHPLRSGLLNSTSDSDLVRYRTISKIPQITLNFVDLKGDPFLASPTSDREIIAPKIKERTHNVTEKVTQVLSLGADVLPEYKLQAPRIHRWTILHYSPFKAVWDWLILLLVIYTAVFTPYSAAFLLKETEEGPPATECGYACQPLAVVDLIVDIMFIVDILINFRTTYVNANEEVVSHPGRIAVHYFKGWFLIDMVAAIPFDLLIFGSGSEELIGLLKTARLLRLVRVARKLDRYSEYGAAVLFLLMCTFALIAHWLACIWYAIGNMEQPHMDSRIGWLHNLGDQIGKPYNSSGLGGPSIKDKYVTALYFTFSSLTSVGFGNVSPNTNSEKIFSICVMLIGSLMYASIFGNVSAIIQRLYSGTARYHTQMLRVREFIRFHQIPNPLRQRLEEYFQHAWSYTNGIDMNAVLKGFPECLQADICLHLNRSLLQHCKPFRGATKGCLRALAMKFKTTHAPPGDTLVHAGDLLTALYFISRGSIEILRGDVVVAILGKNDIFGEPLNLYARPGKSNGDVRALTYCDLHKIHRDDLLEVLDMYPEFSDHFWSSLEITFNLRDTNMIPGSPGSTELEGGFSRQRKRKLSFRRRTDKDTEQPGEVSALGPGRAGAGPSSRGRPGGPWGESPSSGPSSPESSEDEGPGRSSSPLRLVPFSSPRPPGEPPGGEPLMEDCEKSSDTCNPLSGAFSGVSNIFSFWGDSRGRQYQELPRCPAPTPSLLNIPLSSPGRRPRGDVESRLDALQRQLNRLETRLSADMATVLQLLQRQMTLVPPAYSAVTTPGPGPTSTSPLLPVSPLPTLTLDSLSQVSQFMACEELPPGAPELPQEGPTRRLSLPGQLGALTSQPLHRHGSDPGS
Summary of the method: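 Measured: FluxOR fluorescence after thallium stimulation in U2OS cells transduced with hERG by baculovirus. Compounds pre-incubated around 10 min; medium Opti-MEM with 2% FCS. AC50 from Hill equation.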

Measured: Potency

Nc1ncnc2c1ncn2[C@@H]1O[C@H](CO)[C@@H](O)[C@H]1O
not listed: [9] | [10]
inactive: all other assays above

CCN(CC)CCNC(=O)c1c(C)[nH]c(/C=C2\C(=O)Nc3ccc(F)cc32)c1C
inactive: [1] | [9]

CCOc1nc2cccc(C(=O)O)c2n1Cc1ccc(-c2ccccc2-c2nn[nH]n2)cc1
inactive: [1] | [2]

CSc1ccc2c(c1)N(CCC1CCCCN1C)c1ccccc1S2 (configuration not stated)
active: [3] 28.7 µM
not listed: [2] | [4] | [10]
inactive: all other assays above

CC(C)NC[C@H](O)c1ccc(O)c(O)c1
inactive: [10] | [5] | [7]
5.01 µM (active) and inactive: [4]

CCN(CC)CCOC(=O)C1(C2CCCCC2)CCCCC1
inactive: [1] | [4] | [5] | [6] | [7] | [8]

CC(C)(C)C(=O)C(Oc1ccc(Cl)cc1)n1ccnc1 (configuration not stated)
inactive: [1] | [2] | [9]

CCCCN(CCCC)CCCOC(=O)c1ccc(N)cc1
inactive: [1] | [2] | [3]

CN(C)CC[C@@H](c1ccc(Cl)cc1)c1ccccn1
inactive: [4] | [5] | [6] | [7] | [8]

Cc1ccc(C(C)C)cc2c(C)ccc1-2
inactive: [1] | [2] | [3] | [9]

OCc1cc(C(O)CNCCCCCCOCCCCc2ccccc2)ccc1O (configuration not stated)
active: [10] 4.47 µM and 3.55 µM | [2] 20.3 µM
not listed: [1] | [3]
inactive: all other assays above
